Compound activity from PubChem.
A selection follows.
LmPK act: qHTS Assay for Activators of Leishmania Mexicana Pyruvate Kinase (LmPK) | 290,000 tested, under 10 active | Q27686 | activity change, negative = inhibition, % at 57.5 µM | purified LmPK, Kinase-Glo ATP luminescence, 1 h; calls by dose curve
Target sequence (Q27686 whole entry, looked up): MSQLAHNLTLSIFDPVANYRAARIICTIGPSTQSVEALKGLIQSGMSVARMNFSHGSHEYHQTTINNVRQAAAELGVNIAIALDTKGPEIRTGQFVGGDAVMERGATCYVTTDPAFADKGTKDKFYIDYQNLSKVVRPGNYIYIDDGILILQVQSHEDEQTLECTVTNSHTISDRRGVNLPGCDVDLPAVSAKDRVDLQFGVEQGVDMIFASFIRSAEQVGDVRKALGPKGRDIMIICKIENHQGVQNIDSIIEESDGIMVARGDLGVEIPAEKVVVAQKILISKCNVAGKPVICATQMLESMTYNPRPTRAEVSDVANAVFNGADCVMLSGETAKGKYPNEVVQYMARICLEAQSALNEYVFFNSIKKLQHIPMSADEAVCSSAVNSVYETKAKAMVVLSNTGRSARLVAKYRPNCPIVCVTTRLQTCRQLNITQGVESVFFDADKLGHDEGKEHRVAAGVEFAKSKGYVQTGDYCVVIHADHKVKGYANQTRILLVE
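Coupled luminescent assay: ATP produced by LmPK (0.1 nM) from ADP (0.1 mM, ~10-fold below Km) and PEP (0.5 mM, at Km) after 1 h RT, detected with Kinase-Glo. Data scaled between no-enzyme and uninhibited controls.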
The depositor's hits bear a star.

SMILES	LmPK act
O=C(O)CCCn1c(=S)[nH]c2c(sc3ccc([N+](=O)[O-])cc32)c1=O	-32
COc1ccc(/C=C/C(=O)C2C(=O)C=C(C)OC2=O)cc1O (centres undefined)	-75
O=C(Nc1ccc(OC(=O)c2ccco2)cc1)c1ccco1	-75
Oc1ccc(-c2cn3ccccc3n2)cc1	-62
Cc1ccc(C(=O)O/N=C(\N)c2ccccc2)c(Cl)c1	-122
O=C1CCCC2=C1C(c1ccc(O)c(O)c1)Nc1ccc3ncccc3c12 (centres undefined)	-41
Cc1ccc(-c2nc(-c3ccccn3)no2)cc1Cl	-87
Cc1nc(/C(N)=N/OC(=O)c2ccc(Cl)cc2)c(C(F)(F)F)o1	-53
O=c1oc(-c2ccc([N+](=O)[O-])cc2)nc2ccc(O)cc12	-37
C/C(=N\NC(=O)c1ccc(Cl)cc1)c1cccs1	-33
O=C(O)C1Cc2ccccc2CN1S(=O)(=O)/C=C/c1ccccc1 (centres undefined)	-30
Nc1c(C(=O)N2CCOCC2)sc2nc3c(cc12)CCCC3	-48
O=C(/C=C/c1ccc2c(c1)OCO2)c1ccccn1	-112
CC(=O)Oc1cccc(/C=C2\Sc3ccccc3C2=O)c1	-40
Cc1csc(NC(=O)c2cc(C)oc2C)n1	-45
C/C(=N\Nc1ncc(Cl)cc1Cl)c1ccccn1	-40
Cc1occc1C(=O)N/N=C/c1cccs1	-72
CC1(C)OC(c2ccccc2)=C/C(=C/C=C2C(=O)NC(=S)NC2=O)O1	-41
CCOc1ccc(/C=C/C2=NNC(=O)CC2)cc1	-53
COc1ccc(C(=O)O/N=C(/C)c2cccs2)cc1	-155
Cc1ccc(C2=Nc3ccccc3N=C(C(Cl)Cl)C2)cc1	-44
Cc1ccccc1/C=N/NC(=O)c1sccc1C	-42
Cc1cc(C(=O)Nc2ccccn2)cs1	-68
CCOC(=O)c1c(N)sc(C(=O)Nc2ccc3c(c2)OCO3)c1C	-67
S=c1[nH]nc(-c2ccc3ccccc3n2)n1-c1ccc2ncccc2c1	-61
SMILES	LmPK act
FC(F)(F)c1cccc(NCc2n[nH]c(=S)n2C2CCCCC2)c1	-67
Cc1cc(C(=O)COC(=O)c2ccccc2Br)c(C)n1CC1CCCO1 (centres undefined)	-35
Oc1cccc(/C=N/Nc2nn3cnnc3c3ccccc23)c1	-61
Cc1cccc(-c2noc(-c3ccoc3C)n2)c1	-48
COc1cc(/C=C/c2sc3ccccc3[n+]2CCCS(=O)(=O)[O-])ccc1O	-70
Cc1ccc(C)c(OC2=NS(=O)(=O)c3ccccc32)c1	-87
C=CCN=C1NN=C(c2cc(C)n(CC=C)c2C)CS1	-37
O=C(Nc1nc(-c2cccs2)cs1)C1=COCCO1	-45
COc1ccc(C2=CC(=O)C=CC2=O)cc1	-101
Cc1ccsc1C=C1C(=O)c2ccccc2C1=O	-64
CCOc1ccc(OCC(=O)Nc2nccs2)cc1	-107
CC(C)NC(=O)c1ccc2c3n(nc2c1)-c1ccccc1CO3	-93
Cc1cc(C(=O)COC(=O)c2n[nH]c3ccccc23)c(C)n1C	-34
CCCCOc1ccc(Nc2cc(Cl)ccc2C(=O)O)cn1	-35
CN(C)c1ccc(NC(=O)c2cnsn2)cc1	-53
COCCCn1c(-c2ccc(Cl)cc2)n[nH]c1=S	-33
S=c1[nH]nc(Cc2noc3ccccc23)n1-c1ccc(Cl)cc1	-55
O=C(Nc1ccc(F)c(Cl)c1)c1nsc(Cl)c1Cl	-43
CCN(CC)S(=O)(=O)c1cccc(-c2n[nH]c(=S)n2CC(C)C)c1	-58
Cc1nc2sc(-c3ccccc3)nn2c(=O)c1Br	-50
COc1ccccc1OCC(=O)Nc1ccccn1	-75
CCOC(=O)c1sc(NC(=O)c2cccs2)cc1C	-33
O=C1C=CC(=O)N1c1cccc(-c2ccccc2)c1	-41
O=c1c(Cl)c(N2CCOCC2)cnn1-c1nc2ccccc2[nH]1	-35
C(=N\c1nc2ccccc2[nH]1)/c1cccs1	-75
SMILES	LmPK act
Cc1ccc(C(=O)Nc2ccc3c(c2)OCCO3)c(C)c1	-37
Cc1cnc(NC(=O)c2ccco2)s1	-38
Cc1ccc(-n2nnc(-c3nccs3)n2)cc1	-85
CC(c1n[nH]c(=S)n1-c1ccc(F)cc1)N1CCCCC1 (centres undefined)	-41
C=CCn1c(-c2c[nH]c3ccccc23)n[nH]c1=S	-62
Cc1cccc(Nc2nc(-c3ccc(O)c(O)c3)cs2)n1	-44
COc1ccc(-n2c(-c3cccc(C)c3[N+](=O)[O-])n[nH]c2=S)cc1	-52
Cc1ccc(-n2cc[nH]c2=S)cc1C	-44
CS(=O)(=O)c1ccc2nc(NC(=O)c3cccs3)sc2c1	-67
Cc1cc(C(=O)Nc2ccc(OCc3ccccc3)cc2)c(C)o1	-76
COCCOCCn1c(/C=C/c2ccccc2)nc2ccccc21	-72
O=C(Nc1sc2c(c1C(=O)O)CCC2)c1cccs1	-47
CC(=O)Nc1ccc(C2=NNC(=Nc3ccc(S(=O)(=O)N4CCOCC4)cc3)SC2)cc1	-31
CC1(C)C=Cc2c(c3c(c4c(=O)c(-c5ccc(O)cc5)coc24)OC(C)(C)CC3)O1	-39
COc1cc(/C=N/O)ccc1OCc1ccc(C(=O)O)cc1	-44
Cc1ccc(C(=O)COC(=O)c2cccs2)cc1	-48
